A selection: hits, their analogues and other compounds. The true share with any hit is near 1.8%.
MEX-5 binding: C. elegans MEX-5 TCR-2 RNA binding activity. Q9XUB2. MEX-5/FITC-TCR2 RNA binding, fluorescence polarization; hits give low values. activity score (negative = inhibition of binding), % at 10 µM. hit rate 0.38% among 300,000;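 active = inhibition past about -25% in most replicates, and total fluorescence under double the plate's negative control median, limit read from the data; inconclusive = replicates evenly split on the limit, or fluorescence at least double controls; inactive = too little inhibition in most replicates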;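 note: 0% = DMSO and -100% = 5 µM competing unlabeled TCR2 RNA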
Target sequence (Q9XUB2 whole entry, looked up): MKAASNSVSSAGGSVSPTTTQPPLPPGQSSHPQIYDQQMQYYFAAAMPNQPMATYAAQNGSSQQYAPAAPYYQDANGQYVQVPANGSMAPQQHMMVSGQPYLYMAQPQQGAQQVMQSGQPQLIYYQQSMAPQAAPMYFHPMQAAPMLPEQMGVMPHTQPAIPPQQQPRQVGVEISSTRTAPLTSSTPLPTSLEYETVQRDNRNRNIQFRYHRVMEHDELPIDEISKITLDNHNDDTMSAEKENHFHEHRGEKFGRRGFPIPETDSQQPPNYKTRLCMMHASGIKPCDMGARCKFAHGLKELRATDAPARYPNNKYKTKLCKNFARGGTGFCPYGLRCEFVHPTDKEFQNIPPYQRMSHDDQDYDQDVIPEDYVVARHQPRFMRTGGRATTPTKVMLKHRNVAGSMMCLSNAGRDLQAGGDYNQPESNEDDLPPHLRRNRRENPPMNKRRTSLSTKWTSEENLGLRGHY
PABP polyA inh: blocks human PABP binding to poly(A) RNA; P11940; fluorescence polarization; calls only at 35 µM; hit rate 1% among 290,000;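 note: calls also rest on retests at 20 µM and on dose response follow-up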
MLLE-PAM2 inh: inhibitors of microRNA-mediated deadenylation, human PABP1 MLLE binding; GST-MLLE / FITC-PAM2 fluorescence polarization; inhibition, % at 20 µM; P11940; hit rate 0.36% among 360,000; in the data active = inhibition above about 35%, passing the limit was not always enough;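 note: plate controls were DMSO wells with GST-MLLE for no effect and wells lacking GST-MLLE protein for full effect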
EBV gp42 inh: inhibitors of Epstein-Barr virus glycoprotein 42; Q1HVG2; Fluorescence polarization binding assay, mP read-out; inhibition, % (tested at 21.74 µM); hit rate 0.42% among 220,000; in the data active = inhibition above about 50%
eIF4H inh: inhibitors of RNA binding by human eIF4H; eIF4H fluorescence polarization binding assay; inhibition, % at 35 µM; hit rate 0.94% among 290,000;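 note: calls also rest on retests at 20 µM and on dose response follow-up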
The depositor's hits bear a star; i = inactive; u = inconclusive; x = not tested or not shown; + = active, no number. Unless noted, the rule behind the calls is not given here.

SMILES | MEX-5 binding | PABP polyA inh | MLLE-PAM2 inh | EBV gp42 inh | eIF4H inh
COc1ccccc1N1C(=O)S/C(=C\c2ccc(C)s2)C1=O | -32* | i | -82 | x | u
COc1cc(C2Nc3cccc4cccc(c34)N2)cc(OC)c1OC(C)=O | -4 | + | 21 | 25 | 89*
COc1ccc2c(c1)CC/C(=C\Nc1ccc3c(c1)OCO3)C2=O | -9 | + | -92 | -23 | 66*
CCOC(=O)c1c(/N=C/c2cccc([N+](=O)[O-])c2O)sc(C)c1C | -6 | i | 51* | 2 | 21
Cc1ccc(N=Cc2ccc(O)cc2O)cc1F | -9 | + | 0 | 0 | 54*
COc1cccc(CNC(=O)c2ccc(CS(=O)Cc3ccccc3Cl)o2)c1 (stereo not drawn) | x | x | -10 | x | x
CN(C)c1ccc(/C=C/c2nc3ccccc3c(=O)[nH]2)cc1 | -33* | i | -90 | x | 34
OC(c1cc(F)cc(Cl)c1)c1ncc(-c2ccccc2C(F)(F)F)[nH]1 (stereo not drawn) | x | x | 12 | x | x
COCC1CCN(C(=O)CC2C(=O)NCCN2Cc2cccc(Oc3ccccc3)c2)CC1 (stereo not drawn) | -26* | i | 1 | x | -17
CC1CCN(C(=O)c2ccc3c(c2)NC(=O)/C(=C/c2ccccc2)S3)CC1 | 3 | x | 8 | x | x
CCCc1cc(=O)[nH]c(SCC(=O)c2ccc(S(=O)(=O)N3CCCC3)cc2)n1 | 0 | i | 29 | -12 | -9
O=C1[C@H]2[C@@H](c3ccccc3)N[C@]3(CCCN(CC4CCCCC4)C3=O)[C@H]2C(=O)N1Cc1ccccc1 | x | x | 18 | x | x
Cn1c(=O)c2[nH]c(COc3ccccc3)nc2n(C)c1=O | x | x | 63* | x | x
CN(C)c1cc2c3ccccc3n(C)c2cc1N | x | x | 64* | x | x
Cc1ccc([N+](=O)[O-])cc1NC(=S)NC(=O)c1cccnc1 | 1 | i | 41* | -4 | -5
Cc1ccc(CNC(=O)CSc2ccsc2[N+](=O)[O-])cc1 | 1 | i | -7 | 4 | 9
CC(C)CC(N)c1csc(NC(=O)c2cc(C(C)(C)C)nn2Cc2ccccc2)n1 (stereo not drawn) | x | x | 8 | x | x
Cc1cccc(-c2noc(-c3csc([C@@H]4C[C@H](O)[C@@H](CO)O4)n3)n2)c1 | x | x | 3 | x | x
COc1cc(OC)cc(-c2noc([C@H]3C[C@H](O)[C@@H](CO)O3)n2)c1 | x | x | 10 | x | x
O=C(COC(=O)CCc1c[nH]c(=O)[nH]1)Nc1ccccc1 | x | i | 53* | -16 | 26
CC1OC(OCC2OC(Oc3c(-c4ccc(O)cc4)oc4cc(O)cc(O)c4c3=O)C(O)C(O)C2O)C(O)C(O)C1O (stereo not drawn) | -11 | u | 13 | -12 | u
Fc1cccc(-n2c(-c3cccs3)nc3nc4ccccc4nc32)c1 | -6 | i | x | -1 | 9
COc1cccc(CN(C)C(=O)c2ccc(S(=O)(=O)Nc3cccc(C)c3C)cc2)c1OC | x | x | -8 | x | x
Nc1ccc(C(CC(=O)O)n2cccc2)cc1 (stereo not drawn) | -4 | + | 13 | 2 | 67*
C=CCN1C=C2C(=O)C(C)(OC(=O)CCC(=O)OC)C(=O)C(Br)=C2C=C1c1ccc(OC)cc1 (stereo not drawn) | -28* | + | 21 | 28 | 95*
SMILES | MEX-5 binding | PABP polyA inh | MLLE-PAM2 inh | EBV gp42 inh | eIF4H inh
Cc1ccc(-c2cc(-c3ccccc3Cl)c(C#N)c(N)n2)o1 | -2 | + | -16 | 15 | 66*
Cc1cc(C)c(C#N)c(N2CCN(Cc3ccccc3)CC2)n1 | -13 | i | 10 | -10 | -2
CCn1c2ccccc2c(=O)c2ccccc21 | -28* | i | -84 | -19 | -14
CCOC(=O)CNc1nnc(SCC(=O)OCC)[nH]c1=O | -2 | i | 46* | -13 | 0
[O-][n+]1c(/C=C/c2ccccc2)ccc2ccccc21 | -1 | i | 3 | x | 19
CC1(C(=O)NS(=O)(=O)c2cccc(F)c2)CCN1C(=O)CCc1ccccc1 (stereo not drawn) | x | x | 2 | x | x
Cc1ccc(S(=O)(=O)c2c(N)n(Cc3ccco3)c3nc4ccccc4nc23)cc1 | 3 | u | 25 | 61* | u
Oc1c(C(c2ccccc2)N2CCCCC2)ccc2ccccc12 (stereo not drawn) | x | x | 21 | x | x
Cc1csc(NC(=O)c2ccc(S(C)(=O)=O)cc2)n1 | 1 | i | -1 | -24 | -4
O=C(CSc1nc2ncccc2[nH]1)Nc1ccc2c(c1)OCO2 | 0 | i | -8 | 73* | 2
